# Abs 340nm = compound light absorbance at 340 nm, profiling panel, artefact control, biochemical, MLSMR library, data from PS, PMK, MK assays; compound absorbance at 340 nm, fold over control; fold change at 10 µM; 65,000 tested, under 10 active; AID 708, 2007;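 active = at 10 µM dose, initial 340 nm absorbance at least 2 fold that of control wells; inactive = change under 2 fold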;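 also: initial absorbance extrapolated from kinetic A340 decline of NADH oxidation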
# Cdc25B block = inhibitors of Cdc25B phosphatase catalytic domain, primary screen, biochemical, OMFP fluorescence. recombinant Cdc25B, OMFP fluorescence Ex485/Em525. M-phase inducer phosphatase 2 (Homo sapiens), P30305. 65,000 tested, 0.1% active. inhibition, %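 (compounds tested at 10 µM final in the well)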; in the data active = inhibition above about 50%
# NADH enzymes = inhibitors of PK/LDH coupling enzymes, profiling panel, artefact control, biochemical, MLSMR library. coupled PK/LDH NADH assays, four targets. IC50, µM (doses to about 10 µM), for inactives: at the top dose inhibition. 65,000 tested, 0.02% active;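 active = single-dose screening hits from any of four coupled enzyme assays that gave an IC50 when retested across doses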;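 also: the DPM-DC format reads NADH fluorescence rather than 340 nm absorbance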
# Hsp90 block = tumor Hsp90 inhibitors, primary screen, cell lysate, fluorescence polarization, NCI-N417 lysate. Heat shock protein HSP 90-alpha (Homo sapiens), P07900. 64,000 tested, 0.35% active. inhibition, % at 30 µM. Cy3B-geldanamycin FP displacement;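 active = inhibition above 50%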;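 also: 0% = tracer plus lysate wells and 100% = tracer alone without lysate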
# DUSP1 inh = MKP-1 phosphatase inhibitors, primary screen, biochemical, in vitro; 65,000 tested, 0.15% active; inhibition, %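 (compounds tested at a single concentration somewhere between 10 and 100 µM)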; recombinant MKP-1, OMFP hydrolysis fluorescence;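 active = inhibition above about 50%, limit read from the data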;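 also: 0% = DMSO max control wells and 100% = wells with enzyme stopped by NaOH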
# Target sequence (P28562 whole entry, looked up): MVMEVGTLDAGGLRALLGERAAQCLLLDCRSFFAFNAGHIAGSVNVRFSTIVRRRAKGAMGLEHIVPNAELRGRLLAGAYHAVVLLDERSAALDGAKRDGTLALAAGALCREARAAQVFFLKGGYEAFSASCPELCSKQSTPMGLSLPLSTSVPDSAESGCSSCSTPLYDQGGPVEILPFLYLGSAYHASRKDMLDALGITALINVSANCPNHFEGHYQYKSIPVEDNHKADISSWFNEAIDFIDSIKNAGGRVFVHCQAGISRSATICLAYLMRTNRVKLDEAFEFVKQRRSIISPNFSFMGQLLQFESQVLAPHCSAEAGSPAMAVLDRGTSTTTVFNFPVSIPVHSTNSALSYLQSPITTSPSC
# Autofluor 339 = intrinsic fluorescence of library compounds, ex339/em460 – biochemical, MLSMR library, data from DPM-DC assay, artefact control, profiling panel. fluorescence fold increase at 10 µM. compound autofluorescence, ex339/em460 nm, NADH buffer; active compounds read high; 1 = no-compound wells, NADH background. 65,000 tested, 5.5% active. AID 709, 2007;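 active = at 10 µM, mean starting fluorescence two-fold or more over control wells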;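 also: signal is the first read of a kinetic run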
# Active calls of the source: *; / = no result given. An excerpt weighted towards active compounds, which were near 5.7% of everything screened.
SMILES,Abs 340nm,Cdc25B block,NADH enzymes,Hsp90 block,DUSP1 inh,Autofluor 339
COC(=O)C1=C(C)NC2=C(C(=O)CCC2)C1c1cccc(C)n1 (configuration not stated),1,2,9%,4,-18,4*
O=C(c1cccn2c(=O)c3ccc(Cl)cc3nc12)N1CCN(Cc2ccc3c(c2)OCO3)CC1,1.1,-6,15%,2,64*,4.9*
COc1ccc(-c2cc(-c3ccc(F)cc3)nc(N3CCN(C)CC3)n2)cc1,1,-4,7%,-7,-5,1.3
O=C(NCCCn1ccnc1)Nc1cccc(Cl)c1,1,-2,7%,-4,7,1.1
Nc1c(C(=O)NCc2ccco2)sc2nc(N3CCOCC3)c3c(c12)CCCC3,1.1,20,2%,-7,1,2.4*
CCN1CCN(Cc2c(O)ccc3c(=O)c(-c4ccc(OC)c(OC)c4)c(C)oc23)CC1,1.1,6,5%,4,34,3.9*
OC(CNC1CCCCC1)CN1CCN(CC(O)CNC2CCCCC2)CC1 (configuration not stated),1,-7,1%,0,-5,1.1
Cc1ccc2nc(C3CCN(C(=O)c4ccco4)CC3)[nH]c2c1,0.98,0,9%,-1,-10,1.1
CCOC(=O)c1sc(NC(=O)C2CC2)cc1C,1.1,0,3%,-2,8,1
CC(C)c1cc(NCCN2CCOCC2)n2c(nc3ccccc32)c1C#N,1,12,5%,1,-31,1.9
c1cc(Nc2ncnc3sccc23)cc(-c2nnc3n2CCCCC3)c1,0.98,-3,8%,-11,35,1
CC(=O)N1CCc2cc(S(=O)(=O)NC(CC(C)C)C(=O)N3CCn4c3nc3ccccc34)ccc21 (configuration not stated),0.99,-8,3%,2,31,1.1
O=C1c2ccc(-c3nc4ccccc4o3)cc2C(=O)N1Cc1cccnc1,1.1,-10,1%,-1,28,2.1*
CCn1nnnc1SCC(=O)c1cc(OC)ccc1OC,1.1,-3,9%,-4,15,0.8
Cc1nnc(SCCn2c(N3CC(C)CC(C)C3)nc3c2c(=O)n(C)c(=O)n3C)s1 (configuration not stated),0.99,1,3%,68*,22,1
Cc1noc(C)c1CSc1nnc2cc(C)c3ccccc3n12,1,2,4%,-2,-3,1.1
N#C/C(=C\c1ccc[nH]1)S(=O)(=O)c1ccccc1,1.2,-3,6%,-2,12,1.1
Cc1ccccc1OCC(O)Cn1c(NCCN(C)C)nc2c1c(=O)n(C)c(=O)n2C (configuration not stated),1,0,6%,92*,3,1
Cc1nc(NC2=NCN(Cc3cccnc3)CN2)nc2c(C)cccc12,1,6,5%,-1,-4,1.2
COc1ccc(C)cc1NC(=O)c1cc2cc3ccc(C)cc3nc2o1,1.1,-1,8%,-2,26,4*
COC(=O)COc1cc(C)cc2oc(=O)c(CC(=O)OC)c(C)c12,1.1,-9,6%,-2,-5,2.1*
CS(=O)(=O)Nc1ccccc1C(=O)NC1CC2CCC1C2 (configuration not stated),1.1,-11,8%,-1,3,3.8*
CC12CC(NC(=O)N1c1cccc(C(=O)N3CCN(c4ccccc4)CC3)c1)c1ccccc1O2 (configuration not stated),1,-1,6%,1,-5,1
Cc1ccc(OCc2nnc(SCC(=O)Nc3sc(C)c(C)c3C#N)n2C)cc1,1.1,-1,5%,1,-8,1.1
COc1ccc(-c2coc3cc(O)ccc3c2=O)cc1OC,1.1,-2,16%,0,-2,3.6*
SMILES,Abs 340nm,Cdc25B block,NADH enzymes,Hsp90 block,DUSP1 inh,Autofluor 339
CCOC(=O)c1ccc(NC2c3ncccc3C(=O)N2Cc2ccc(F)cc2)cc1 (configuration not stated),1.1,-3,20%,-1,52*,1
Clc1cc(NCc2cccs2)ccc1N1CCOCC1,1,-5,6%,4,5,1.1
C=CCOC(=O)N1CCN(c2cccc(C(F)(F)F)c2)CC1,1,-10,6%,4,17,1.1
CC(C)CNC(=O)c1c(N)n(/N=C/c2cccnc2)c2nc3ccccc3nc12,1,32,6%,-9,-34,2.3*
O=C(Nc1ccc2oc(-c3ccccc3)nc2c1)c1ccc2c(c1)OCCO2,1,-4,5%,-6,33,3.2*
Cc1ccnc2ccc(-c3nc4ccccc4o3)cc12,1,-12,6%,1,12,5*
O=C(NCc1cccnc1)C1c2ccccc2C(=O)N1Cc1ccco1 (configuration not stated),1,-3,2%,57*,5,1.1
CCOC(=O)N1CCN(CC(=O)Nc2c(C(=O)OC)[nH]c3ccccc23)CC1,1,1,9%,-8,-5,1.6
COCCN(CCOC)C(=O)c1cc2c(=O)n3ccccc3nc2s1,1.1,-8,12%,-9,-4,4.9*
COc1cc2[nH]c(=O)n3nc(-c4ccccc4)nc3c2cc1OC,1.1,5,16%,-3,35,2.1*
COc1ccc(N2CCN(C(=O)CCNS(=O)(=O)c3ccc4c(c3)CCC(=O)N4)CC2)cc1,1,-14,7%,0,7,2.1*
COC(=O)c1ccc(Oc2nc3ccccc3n3c(C)nnc23)cc1,1,-8,3%,-4,-14,1.1
Cc1ccc2cc(C#N)c(NCCNC(=O)C3CC3)nc2c1C,1,-1,14%,3,-20,3.2*
Cc1nc2c(OCc3ccccc3)cccn2c1CC#N,/,/,/,-2,/,/
CC1CC(C)CN(CCCNC(=O)C2CCC(=O)N2C2CCCC2)C1 (configuration not stated),1,-2,6%,-4,9,1.1
COc1ccc2[nH]c(=O)c(CN(Cc3nnnn3Cc3ccccc3)CC3CCCO3)cc2c1 (configuration not stated),1.1,3,10%,-2,26,2.1*
CCOCCCn1c(=NC(C)=O)c(C(=O)OCC)cc2c(=O)n3ccccc3nc21,1,2,3%,-1,-2,2.9*
COc1ccc(C2C(C(C)=O)=C(O)C(=O)N2CCc2ccccc2)c(OC)c1 (configuration not stated),1.1,-5,6%,0,-18,1.1
CN(C)CCNc1oc(COc2ccc(Cl)cc2)nc1C#N,1,-9,2%,0,-4,1
CSc1ccc(-c2cc(=O)c3ccccc3o2)cc1,1.1,-2,3%,-3,-4,2.9*
CC(CCc1ccco1)NC(=O)Cn1ncc2c1-c1ccccc1OC2 (configuration not stated),0.99,-2,3%,-2,12,1.1
C/C(N)=C(/C#N)C(=O)CSc1nnnn1-c1ccc(C)cc1,1,-3,5%,-7,35,0.99
Cc1cc(N2CCN(C)CC2)nc2ccc(NC(=O)c3ccc4c(c3)OCO4)cc12,1.1,/,4%,/,/,1.1
Cc1ccc(N2CCN(C(=O)C3CCN(S(=O)(=O)c4cccc5nsnc45)CC3)CC2C)cc1 (configuration not stated),1,3,8%,-2,30,1.1

# Compound activity from PubChem.
